A selection: hits, their analogues and other compounds. The true share with any hit is near 2.6%.
TRPV1 agonist – human TRPV1 agonism. actives 0.19% (n = 320,000). activation, % at 8.33 µM. Q8NER1. TRPV1-expressing cells, Fluo-8 calcium influx, agonist mode; in the data active = activation above about 80%; inconclusive = between about 30% and that limit; also: 0% is about no effect
Target sequence (Q8NER1 whole entry, looked up): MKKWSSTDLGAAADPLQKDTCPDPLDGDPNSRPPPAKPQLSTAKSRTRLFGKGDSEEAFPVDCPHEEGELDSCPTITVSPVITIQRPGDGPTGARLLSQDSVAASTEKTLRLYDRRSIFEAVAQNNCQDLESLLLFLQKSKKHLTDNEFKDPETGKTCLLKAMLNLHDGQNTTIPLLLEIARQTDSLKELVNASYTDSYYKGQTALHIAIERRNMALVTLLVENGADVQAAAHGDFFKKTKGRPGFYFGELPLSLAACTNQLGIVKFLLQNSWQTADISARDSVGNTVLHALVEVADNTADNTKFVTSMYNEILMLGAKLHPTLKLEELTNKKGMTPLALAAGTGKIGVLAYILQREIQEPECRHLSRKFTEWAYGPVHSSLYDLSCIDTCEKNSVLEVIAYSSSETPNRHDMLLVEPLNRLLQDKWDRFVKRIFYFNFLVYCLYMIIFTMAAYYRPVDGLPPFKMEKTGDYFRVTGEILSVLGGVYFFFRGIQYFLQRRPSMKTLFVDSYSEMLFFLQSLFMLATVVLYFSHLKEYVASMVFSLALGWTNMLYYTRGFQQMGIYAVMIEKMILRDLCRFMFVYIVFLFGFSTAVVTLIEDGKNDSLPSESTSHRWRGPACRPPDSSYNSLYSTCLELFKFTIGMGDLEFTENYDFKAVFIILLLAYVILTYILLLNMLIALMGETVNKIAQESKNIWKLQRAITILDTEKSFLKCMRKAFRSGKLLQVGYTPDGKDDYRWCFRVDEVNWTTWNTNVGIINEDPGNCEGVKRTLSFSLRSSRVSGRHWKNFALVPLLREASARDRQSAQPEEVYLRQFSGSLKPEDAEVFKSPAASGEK
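TRPV1-expressing cells were cultured overnight at 35.5C and loaded with Fluo-8 calcium dye for 40 to 90 min at room temperature. After a 10 s baseline, compound was added and calcium influx was read kinetically for 3 min (ex 480/em 520 nm).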
ClpP mod – qHTS Assay for Activators of ClpP; Potency, µM (series often up to 57.5 µM), without a hit: at the highest dose activity change, negative = active; AID 651965, 2013; ATP-dependent Clp protease proteolytic subunit (Bacillus subtilis (strain 168)), P80244; actives 1.9% (n = 340,000); purified B. subtilis ClpP, FRET peptide cleavage, 20 min; active = well fitted falling curve with a large enough effect; inconclusive = small, poorly fitted or top-dose-only effect; inactive = no such curve, though single readings can be large or run the other way; also: potency is read from the fitted curve at half-maximal effect; the source files actives as falling curves though it sought activators and does not explain the sign; nearly all actives have a fitted effect of over 65% in size
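FRET quenching reversal measured ClpP activation: 10 microg/mL B. subtilis ClpP at pH 8 with the FRET-FV decapeptide, read at 430 nm after 320 nm excitation. The 20-min minus 0-min signal was scaled between DMSO/no-enzyme wells and ADEP (5.8 microM final).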
KCNH2 WT inh – KCNH2 (human, wildtype) channel inhibition; U2OS, BacMam KCNH2, thallium flux FluxOr; hits give low values; activity change, % at 1.84 µM; actives 0.37% (n = 340,000); Q12809; AID 720551;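 active = maximum activity change below -70%; inconclusive = maximum activity change between -70% and -50%; inactive = maximum activity change above -50%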; also: % is scaled to controls: 0 for no effect and ±100 for the full control effect
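U2OS cells were transduced with wild-type KCNH2 virus (2.03 x 10^8 / mL) for 4 h at room temperature, then cultured overnight at 37 C. Thallium flux was read with FluxOr dye. Rate constants were normalized to DMSO controls.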
p53 reactivator – mutant p53 re-activation in reporter cells; H1299 p53-A138V BP100-luciferase reporter, luminescence, 24 h; Potency, µM (doses to about 92.2 µM), for the others: at the highest dose activity change, positive = activation, most hits filed as activators; actives 0.063% (n = 320,000); active = well fitted activation curve with a large enough effect; inconclusive = small, poorly fitted or top-dose-only effect; inactive = no such curve, though single readings can be large or run the other way; also: potency is read from the fitted curve at half-maximal effect; % of control where 0% means no effect; nearly all actives have a fitted effect of over 45% in size
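p53-null H1299 cells stably carrying temperature-sensitive p53-A138V and a BP100-luciferase reporter were pinned with compounds (4-point, 1:5 series) and held 24 hrs at 37 deg C. Luminescence was read 10 min after detection reagent.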
TRPV1 PAM – human TRPV1 potentiation | TRPV1-expressing cells, Fluo-8 calcium influx, capsaicin EC20 potentiation | Q8NER1 | actives 0.02% (n = 320,000) | potentiation, % at 8.33 µM; in the data active = potentiation above about 80%; inconclusive = between about 30% and that limit; also: 0% is about no effect
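Cells expressing TRPV1 were dye-loaded with Fluo-8 and read kinetically: 10 s baseline, 3 min after compound (agonist portion), then 2 min after EC20 capsaicin (allosteric enhancer portion). Calcium-bound dye fluorescence at 480/520 nm.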
KCNH2 3.1 block – inhibitors of human KCNH2 3.1 potassium channel isoform; activity change, % (tested at about 1.8 µM); actives 0.95% (n = 340,000); U2OS KCNH2 3.1, thallium flux FluxOr; hits give low values;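 active = maximum activity change below -70%; inconclusive = maximum activity change from -70% to -50%; inactive = maximum activity change above -50%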;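 also: thallium influx rate constant from kinetic fluorescence after stimulation buffer; % is scaled to controls: 0 for no effect and ±100 for the full control effect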
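FluxOr-based Tl+ influx in U2OS cells transduced with KCNH2 3.1 virus; rate constants normalized to DMSO controls.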
Starred values were filed as active, the others as inactive; ? = inconclusive; · = no result shown; ! = a repeat was not active.

SMILES | TRPV1 agonist | ClpP mod | KCNH2 WT inh | p53 reactivator | TRPV1 PAM | KCNH2 3.1 block
CC1CCCC(C)N1Cc1cn2ccccc2n1 (stereo not drawn) | 3 | 18µM* | 8 | 2% | -4 | 12
COc1ccc(N2CCN(CCCNC(=O)c3ccc(CS(=O)(=O)c4ccc(Cl)cc4)o3)CC2)cc1 | 1 | -5% | -21 | 9% | 27 | -99*
Cc1ccc(-n2nc(C)c(NC(=O)COC(=O)c3ccccc3NCCO)c2C)cc1 | -1 | 28µM* | 54 | -2% | 29 | -4
COC(=O)c1ccc(COc2ccc3c4c(c(=O)oc3c2)CCC4)o1 | 1 | 3.2µM* | -2 | 15% | 3 | 5
Cc1ccc(S(=O)(=O)N(C)c2ccc(C(=O)Nc3ccccc3C(=O)N3CCOCC3)cc2)cc1 | -1 | 18µM* | 0 | -5% | 0 | ·
Cc1ccc(S(=O)(=O)CC2CSc3nnc(C)c(=O)n32)cc1 (stereo not drawn) | 1 | 0% | -5 | -5% | 8 | -93*
COc1cc(-c2nnc(-c3ccccc3)o2)cc(OC)c1OC | 5 | ? | -5 | 13% | 4 | -5
CCn1c(SCCOc2ccc(OC)cc2)nnc1C(CO)NC(=O)c1ccc(OC)cc1 (stereo not drawn) | 3 | -3% | 3 | 1% | -1 | 3
OC(C[n+]1ccccc1Cl)c1ccccc1 (stereo not drawn) | · | -4% | · | · | · | ·
Cc1ccc(Nc2nc(N)nc(CN3CCN(Cc4ccc5c(c4)OCO5)CC3)n2)cc1Cl | 0 | -2% | -90* | -15% | -3 | -92*
CCOc1cc(S(=O)(=O)NCCc2cccc(C)c2)c(OCC)cc1-n1cnnn1 | -3 | 32µM* | 1 | -9% | -3 | 5
COc1cccc(CCNC(=O)c2ccc(Cn3c(SCc4ccccc4)nc4cccnc43)cc2)c1 | · | 25µM* | · | · | · | ·
CC(Sc1cccc2cccc(C(=O)O)c12)C(=O)O (stereo not drawn) | 2 | 14µM* | 8 | 2% | -4 | -19
CCN(CC)S(=O)(=O)c1cc(C(=O)OCC(=O)Nc2ccc(-c3nc4ccc(C)cc4s3)cc2)ccc1F | 0 | 18µM* | -10 | ? | 3 | -7
CCOC(=O)COc1ccc2c(c1)C(=O)CC(C)(C)O2 | -1 | 28µM* | -3 | 0% | 8 | 12
Cn1c(NCCCO)nc2c(c1=O)C1(CCCCC1)Cc1ccccc1-2 | · | 28µM* | -9 | -13% | · | 5
COc1ccc(-c2ccc(OC)c(OC)c2OC)c(OC)c1OC | · | -1% | -5 | · | · | -13
CCCc1cc(=O)[nH]c(SCC(=O)c2cc(C)n(C3CC3)c2C)n1 | -4 | 18µM* | -6 | -13% | -1 | -1
CCOc1ccc(CCNC(=O)Cn2ncn3c(cc4ccccc43)c2=O)cc1OCC | · | -4% | · | · | · | ·
Cc1nc(CNS(=O)(=O)c2cc(F)ccc2F)cs1 | -3 | 1% | -8 | -2% | 24 | -181*
O=C(c1ccccn1)N(Cc1ccco1)C1(C(=O)Nc2ccc(Br)cc2)CCCCC1 | · | 3% | · | · | · | ·
O=C(COc1ccc(S(=O)(=O)N2CCCCC2)cc1)N1CCCCCC1 | 20 | 32µM* | 1 | -8% | -10 | 6
CC(C)c1ccc(/C=C(\NC(=O)c2ccccc2)C(=O)NCCCn2ccnc2)cc1 | 29 | -1% | -19 | -7% | -3 | -102*
COc1ccc(C(=O)OCc2c(-c3ccccc3)ncc3ccccc23)cc1 | · | ? | -12 | -4% | · | -70*
Cc1ccc(NC(=O)c2ncn(CCCN3CCN(Cc4cccc5ccccc45)CC3)n2)cc1C | · | -4% | -12 | · | · | -72*
SMILES | TRPV1 agonist | ClpP mod | KCNH2 WT inh | p53 reactivator | TRPV1 PAM | KCNH2 3.1 block
Cc1ccc(S(=O)(=O)Nc2nc3ccccc3nc2NCc2ccco2)cc1C | -4 | 28µM* | -2 | 11% | 22 | 13
CN(C)c1ccc(C2CC(c3c(O)n(C4CCCCC4)c(=O)[nH]c3=O)=Nc3ccccc3S2)cc1 (stereo not drawn) | · | -6% | · | · | · | ·
COC(=O)c1c(NC(=O)Cc2ccccc2)sc(C)c1C | 15 | -10% | 0 | -2% | 0 | 1
CCCN(CC1CC1)C(=O)CSc1nnc(-c2cc(-c3cccs3)nc3ccccc23)o1 | 3 | 25µM* | 1 | 1% | 0 | 20
COc1cc2c(cc1OC)[C@@H](NC(=O)CCc1ccccc1)[C@H](OCc1ccccc1)C2 | · | -1% | -2 | -8% | · | -2
COc1ccc(-c2[nH]ncc2CNCCn2cccn2)c(F)c1 | -2 | -19% | 1 | 1% | -2 | -138*
O=C(CN1CCN(C(=O)C2CCN(C(=O)/C=C/c3ccccc3)CC2)CC1)Nc1ccccc1Cl | 10 | · | -5 | 18% | -3 | 0
COC(=O)c1c(NC(=O)/C=C/C(=O)O)sc(Cc2ccccc2)c1C | 1 | -1% | 2 | 0% | 15 | 20
CCOc1ccccc1Cn1c(=O)oc2ccc(C)cc21 | 12 | 25µM* | 21 | -11% | -13 | -21
O=S(=O)(c1ccccc1Br)N1CCN(c2nc(-c3cccs3)nc3ccccc23)CC1 | · | -19% | · | · | · | ·
Cc1cccc(N2CCN(CC(=O)NCc3ccccc3)CC2)c1C | ? | -1% | 12 | -53% | 6 | -8
CCC(=O)N1CCN(c2cc3c(cc2F)c(=O)c(C(=O)O)cn3CC)CC1 | · | · | 4 | · | · | 23
COc1ccc(OC)c(/C=C/C(=O)N(C)CC(=O)Nc2cc(C)ccc2C)c1 | 1 | 1% | -2 | -5% | 9 | 9
COc1ccc(-c2cc3ccc(O)c(CN4CCCC4)c3oc2=O)cc1OC | · | 4% | · | · | · | ·
OCC1(Cc2ccccc2Cl)CCN(C/C=C/c2ccccc2)CC1 | 2 | -2% | 35 | -3% | -2 | -3
CCN(CC)CCNCC(O)(c1ccc(Cl)cc1)c1ccc(Cl)cc1 | 3 | · | ? | 6% | 1 | -91*
CCN(CC)C(=O)C1=C(C)N(Cc2ccccc2)C(=O)C(CC(=O)NC2CCCCC2)C1 (stereo not drawn) | · | 0% | 27 | · | · | 2
CCCC(C(=O)NC1CCCCC1)N(Cc1ccco1)C(=O)CNS(=O)(=O)c1ccccc1 (stereo not drawn) | 15 | 0% | 0 | -7% | -14 | -2
COC(=O)c1c(C)[nH]c(C(=O)COc2ccc3ccc(=O)oc3c2)c1C | -3 | 3% | -9 | -1% | 10 | -6
COc1ccc(-c2ccc(=O)n(CC(=O)NCc3ccco3)n2)cc1 | 3 | 25µM* | 1 | -9% | 3 | 6
c1ccc(CN(CC2=NCCN2)c2ccccc2)cc1 | 3 | -1% | 8 | -3% | 6 | -19
Cc1c(C(=O)N2CCN(c3ncccn3)CC2)sc2nc3n(c(=O)c12)CCCC3 | 1 | 28µM* | 22 | · | 0 | -1
CCN(CC)c1ccc(/C=N/NC(=O)CC(C)C)cc1 | 2 | 18µM* | -4 | 8% | 2 | 7
CCc1ccc2[nH]c(=O)c(CN(Cc3ccccc3)Cc3nnnn3Cc3ccco3)cc2c1 | 10 | -10% | -7 | -4% | -3 | -7
Cc1cccc(N(C)C(=O)c2cc3c(=O)oc4ccc(C)cc4c3s2)c1 | · | -4% | · | · | · | ·
